RE007 growth inh = qHTS Assay for Inhibitors of the HIV-1 protein Vpr | S. pombe RE007 Vpr strain, BacTiter-Glo ATP luminescence, 24 h | actives 0.21% (n = 360,000) | Potency, µM (highest dose often 92.2 µM), for inactives: top-dose activity change, negative = less growth, most hits filed as inhibitors; active means well fitted falling curve with a large enough effect; inconclusive means small, poorly fitted or top-dose-only effect; inactive means no such curve, though single readings can be large or run the other way; further: nearly all actives have a fitted effect of over 50% in size
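Fission yeast RE007 carrying one integrated HIV-1 vpr copy, seeded at OD 0.01 in PMG+AL medium with 23 nL pinned compound. Grown 24 h at 30 degrees; viability read by BacTiter-Glo luminescence after 5 min.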
Sm TGR inh = qHTS Assay for the Inhibitors of Schistosoma Mansoni Peroxiredoxins; Schistosoma mansoni thioredoxin glutathione reductase (TGR), Q962Y6; purified TGR, DTNB reduction, TNB absorbance 405 nm; Potency, µM (top dose mostly 114 µM), inactives show at the highest dose activity change, negative = inhibition, actives largely listed as inhibitors; actives 3% (n = 360,000); further: nearly all actives have a fitted effect of over 60% in size
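TGR 20 nM + NADPH 100 uM (dispensed conc.), cpd preinc 15 min RT; start with NADPH (500 uM addition) then DTNB (15 mM addition). Kinetic TNB absorbance, 405 nm filter. Four-parameter Hill fit across titration.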
AmpC inh no detg = qHTS Inhibitors of AmpC Beta-Lactamase (assay without detergent); AmpC nitrocefin hydrolysis, absorbance 480 nm, 0.0001% Triton; Potency, µM (highest dose often 57.1 µM), inactives show top-dose activity change, negative = inhibition, actives largely listed as inhibitors; actives 0.52% (n = 330,000); AID 485341, 2010;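 further: plate controls were no compound for no effect and no enzyme for full effect; nearly all actives have a fitted effect of over 20% in size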
Target sequence (P00811 whole entry, looked up): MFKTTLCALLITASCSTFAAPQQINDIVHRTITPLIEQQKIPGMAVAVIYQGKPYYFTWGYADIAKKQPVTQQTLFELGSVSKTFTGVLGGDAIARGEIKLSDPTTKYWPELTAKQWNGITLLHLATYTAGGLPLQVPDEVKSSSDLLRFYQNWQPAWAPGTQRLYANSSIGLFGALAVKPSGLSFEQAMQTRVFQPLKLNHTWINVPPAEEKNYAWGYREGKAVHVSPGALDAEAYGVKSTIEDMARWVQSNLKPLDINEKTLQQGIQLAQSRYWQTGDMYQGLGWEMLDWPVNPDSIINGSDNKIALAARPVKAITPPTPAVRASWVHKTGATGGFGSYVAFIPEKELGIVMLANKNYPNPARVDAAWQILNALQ
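AmpC (5.3 nM in the dispensed reagent) in 20 mM phosphate pH 7.0 with 0.01% (detergent screen) or 0.0001% Triton X-100 was preincubated with compounds for 15 min at room temperature. Nitrocefin was then added from an 800 uM solution, and hydrolysis was followed at 480 nm.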
Giardia FBPA inh-1 = qHTS Assay for Inhibitors of Fructose-1,6-bisphosphate Aldolase from Giardia Lamblia; A8B2U2; purified Giardia FBPA; Potency, µM (doses to about 59.6 µM), without a hit: at the highest dose activity, negative = inhibition, actives largely listed as inhibitors; actives 0.71% (n = 290,000); AID 2451, 2010; further: nearly all actives have a fitted effect of over 55% in size
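Giardia FBPA (40 nM reagent) was preincubated 10 min at RT with compound (up to 57.5 uM final), then substrate plus GAPDH/TPI/NAD/arsenate coupling system with diaphorase/resazurin was added; resorufin fluorescence (525/598 nm) was read after 20 min.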
AmpC inh detg = qHTS Inhibitors of AmpC Beta-Lactamase (assay with detergent); P00811; AmpC hydrolysis of nitrocefin, absorbance 480 nm, 0.01% Triton; Potency, µM (top dose mostly 114 µM), without a hit: top-dose activity change, negative = inhibition, hits mostly inhibitors; actives 0.041% (n = 370,000);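 further: 0% = no-compound wells and -100% = no-enzyme wells; nearly all actives have a fitted effect of over 25% in size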
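20 mM phosphate pH 7.0 + 0.01% (detergent screen) or 0.0001% Triton X-100; 5.3 nM AmpC reagent; cpd preinc 15 min RT; nitrocefin (800 uM stock) to start; A480 q20 s × 4 min; Activity was normalised to no-enzyme and no-compound control wells.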
Giardia growth = qHTS Assay for Inhibitors of Fructose-1,6-bisphosphate Aldolase from Giardia Lamblia: Giardia lamblia growth inhibition; AID 2785, 2010; Giardia lamblia trophozoite growth inhibition; actives 5% (n = 1,500); shares compounds with Giardia FBPA inh-1; Potency, µM (titrated, usually from 57.5 µM), without a hit: at the highest dose activity change, negative = inhibition, usual class: inhibitors;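 further: trophozoites exposed to compound for 48 h at 37 °C; nearly all actives have a fitted effect of over 70% in size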
Mammal cell tox = qHTS Assay for Inhibitors of Fructose-1,6-bisphosphate Aldolase from Giardia Lamblia: Mammalian cellular toxicity. shares compounds with Giardia FBPA inh-1. mammalian cell viability counter-screen, qHTS. Potency, µM (titrated, usually from 57.5 µM), for the others: at the top dose viability change, negative = toxicity, usual class: inhibitors. actives 4% (n = 1,500);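 further: Chinese hamster ovary cells used as mammalian cytotoxicity surrogate; viability measured as cellular ATP by luminescence; compound exposure lasted 48 h before reading; nearly all actives have a fitted effect of over 60% in size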
Giardia FBPA inh-2 = qHTS Assay for Inhibitors of Fructose-1,6-bisphosphate Aldolase from Giardia Lamblia: Primary screen confirmation; shares compounds with Giardia FBPA inh-1; purified Giardia aldolase enzyme activity, qHTS; actives 5% (n = 1,500); Potency, µM (highest dose often 57.5 µM), for the others: at the top dose activity change, negative = inhibition, actives largely listed as inhibitors; further: nearly all actives have a fitted effect of over 45% in size
Rabbit FBPA inh = qHTS Assay for Inhibitors of Fructose-1,6-bisphosphate Aldolase from Giardia Lamblia: Rabbit FBPA Selectivity; shares compounds with Giardia FBPA inh-1; Rabbit muscle FBPA enzyme inhibition, selectivity counter-screen; Potency, µM (titrated, usually from 57.5 µM), without a hit: at the top dose activity, negative = inhibition, hits mostly inhibitors; actives 4% (n = 1,500); AID 2794, 2010; further: nearly all actives have a fitted effect of over 60% in size
GAPDH counter = qHTS Assay for Inhibitors of Fructose-1,6-bisphosphate Aldolase from Giardia Lamblia: Coupling assay counterscreen confirmation | shares compounds with Giardia FBPA inh-1 | GAPDH coupling enzyme counterscreen, biochemical, qHTS | Potency, µM (series often up to 57.5 µM), for the others: at the top dose activity change, negative = inhibition, actives largely listed as inhibitors | actives 6% (n = 1,500); further: nearly all actives have a fitted effect of over 55% in size
* marks the source's active call; other numbers are inactive results; ? = inconclusive; · = not tested or not shown; ! = a repeat was not active; [ ] = another dose, or the depositor's remark. In the library only some 3.4% were active in any assay of this set; here they are far more common. Unless noted, the call rests on the fitted dose curve; in most records, active means well fitted curve in the direction sought with a large enough effect; inconclusive means small, poorly fitted or top-dose-only effect, or another doubt; inactive means no such curve, though single readings can be large; an effect the other way counts as inactive or inconclusive. Unless noted, on the % scale 0 is the no-effect control and ±100 the full control effect; potency means the concentration at half of the fitted maximal effect.

SMILES	RE007 growth inh	Sm TGR inh	AmpC inh no detg	Giardia FBPA inh-1	AmpC inh detg	Giardia growth	Mammal cell tox	Giardia FBPA inh-2	Rabbit FBPA inh	GAPDH counter
CCOC(=O)c1c(N2CCN(c3ccccc3)CC2)cc(C)nc1C	1.7%	-1.3%	41.8%	14.1µM*	?	?	5.3%	0.9%	8.2%	-9.4%
CC(C)CC(=O)Nc1c2c(nn1-c1ccc(F)cc1)CS(=O)C2 (centres undefined)	2.4%	-14.5%	-16.8%	4.1%	-2.5%	·	·	·	·	·
CCN(CC)S(=O)(=O)c1ccc(C(=O)NCC(c2cccs2)N2CCOCC2)cc1 (centres undefined)	10.0%	-7.9%	77.3%	-8.9%	?	·	·	·	·	·
COCCCOc1ccnc(CS(=O)c2nc3ccccc3[nH]2)c1C (centres undefined)	-10.6%[18.4 µM]	17.4%	14.5%	2µM*!	?	?	-22.2%	-15.0%	-9.5%	-5.1%
CC1=NN(C(N)=S)C(C)(C)C1	13.3%	18.7%	-0.2%	11.2µM*	-6.4%	-12.8%	16.6%	1.9%	9.8%	9.5%
COc1ccc(S(=O)(=O)Nc2ccc(C)cn2)cc1	-5.9%	0.2%	-11.1%	-8.4%	?	·	·	·	·	·
CN(c1ccccc1)S(=O)(=O)c1ccc(C(=O)Nc2nnc(C3=COCCO3)o2)cc1	13.7%	-3.3%	-44.3%	11.2µM*	2.9%	?	21.9%	3.3%	14.6%	-9.1%
CC(=O)Nc1c2c(nn1-c1ccccc1)CS(=O)C2 (centres undefined)	-7.0%	-21.8%	-7.9%	9.9%	2.1%	·	·	·	·	·
O=C(NN1C(=O)/C(=C/C=C/c2ccco2)SC1=S)c1ccncc1	7.2%	3.16µM*	-33.0%	7.06µM*	?	-21.0%[38.3 µM]	-14.5%	?	?	-27.1%
CN1CCc2cccc3c2C1Cc1ccc(O)c(O)c1-3 (centres undefined)	11.9%	·	-11.3%	14.1µM*	?	6.0%[10.4 µM]	-18.2%	?	?	-9.7%
CCOc1ccc(CNC(=O)CCS(=O)(=O)Cc2ccc(C)cc2)cc1OC	-19.2%	-8.7%	-8.4%	13.9%	-1.0%	·	·	·	·	·
CN1CC[C@]2(C)c3cc(O)ccc3N(C)[C@@H]12	·	·	·	1µM*	·	-1.8%[19.1 µM]	-22.7%[28.7 µM]	2.24µM*	3.16µM*	3.16µM*
O=C1CS/C(=N/N=C\c2ccn[nH]2)N1	-1.1%	12.2%	-7.7%	17.7µM*	-11.8%	?	-1.4%	3.5%	5.6%	11.9%
